# Most compounds without a hit are left out; they make up all but 2.4% or so of the library.
# PfM18AAP inh – blocks P. falciparum M18 aspartyl aminopeptidase | recombinant PfM18AAP, H-Glu-NHMec fluorogenic cleavage | inhibition, % at 7.35 µM | 290,000 compounds, 1.2% hits;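 active means inhibition above the campaign mean inhibition over all tested compounds plus 3 SD, cut at about 28% in these data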;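 further: 0% = plate median of test compound wells and 100% = 2 mM ZnCl2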
# eIF4H inh – inhibitors of RNA binding by human eIF4H; eIF4H fluorescence polarization binding assay; AID 2012; 290,000 compounds, 0.94% hits; Q15056; inhibition, % at 35 µM;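 further: calls also rest on retests at 20 µM and on dose response follow-up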
# MLLE-PAM2 inh – blocks PAM2 peptide binding to the PABP1 MLLE domain. P11940. GST-MLLE / FITC-PAM2 fluorescence polarization. inhibition, % at 20 µM. 360,000 compounds, 0.36% hits; in the data active means inhibition above about 35%, passing the limit was not always enough;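 further: plate controls were DMSO wells with GST-MLLE for no effect and wells lacking GST-MLLE protein for full effect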
# PERK inhibitor – inhibitors of human PERK kinase. Q9NZJ5. AID 1416. CHO PERK-DD fusion, SEAP luminescence translation reporter. inhibition, % at 5.6 µM. 220,000 compounds, 0.17% hits;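 active means inhibition above the mean inhibition of all tested compounds plus 3 SD, set separately per screening campaign, cut at about 2.9% in these data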;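 further: PERK kinase domain activated by AP20187 dimerizer at 100 nM; 0% = DMSO with dimerizer and 100% = rapamycin at 8.4 µM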
# Target sequence (Q9NZJ5 whole entry, looked up, the tested form may be a part): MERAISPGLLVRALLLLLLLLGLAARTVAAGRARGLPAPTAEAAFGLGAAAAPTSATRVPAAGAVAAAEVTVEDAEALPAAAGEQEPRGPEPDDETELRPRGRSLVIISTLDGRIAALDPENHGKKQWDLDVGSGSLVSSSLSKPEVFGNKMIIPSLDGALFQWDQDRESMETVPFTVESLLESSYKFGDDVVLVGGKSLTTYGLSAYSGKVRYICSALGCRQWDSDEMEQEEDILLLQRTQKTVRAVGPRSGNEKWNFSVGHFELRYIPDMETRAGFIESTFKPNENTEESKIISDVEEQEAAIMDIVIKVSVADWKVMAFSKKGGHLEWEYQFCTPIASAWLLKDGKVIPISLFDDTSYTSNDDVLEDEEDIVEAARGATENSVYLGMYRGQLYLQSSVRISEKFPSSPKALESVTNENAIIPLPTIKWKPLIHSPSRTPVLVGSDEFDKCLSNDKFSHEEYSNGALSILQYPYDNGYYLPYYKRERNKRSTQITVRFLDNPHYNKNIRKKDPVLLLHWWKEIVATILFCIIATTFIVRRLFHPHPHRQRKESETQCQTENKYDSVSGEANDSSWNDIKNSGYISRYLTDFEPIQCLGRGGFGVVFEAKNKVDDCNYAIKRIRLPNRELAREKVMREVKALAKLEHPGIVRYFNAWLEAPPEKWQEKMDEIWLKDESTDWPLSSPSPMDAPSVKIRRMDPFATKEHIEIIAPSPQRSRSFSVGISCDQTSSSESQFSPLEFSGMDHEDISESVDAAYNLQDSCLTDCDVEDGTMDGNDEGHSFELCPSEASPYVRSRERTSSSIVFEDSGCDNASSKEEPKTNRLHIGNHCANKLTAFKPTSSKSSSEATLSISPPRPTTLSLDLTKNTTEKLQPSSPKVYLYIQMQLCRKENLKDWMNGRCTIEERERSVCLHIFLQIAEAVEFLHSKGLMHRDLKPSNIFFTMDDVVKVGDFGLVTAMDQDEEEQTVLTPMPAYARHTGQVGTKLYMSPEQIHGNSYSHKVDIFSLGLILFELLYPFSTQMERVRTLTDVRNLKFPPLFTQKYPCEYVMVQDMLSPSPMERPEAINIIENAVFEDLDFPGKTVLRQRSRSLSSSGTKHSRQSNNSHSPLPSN
# eIF4E-4G inh – eIF4E/eIF4G interaction inhibition in translation initiation; P63073+Q04637; TR-FRET eIF4E-eIF4GI(517-606) binding, 2 h; inhibition, % at 21.7 µM; 220,000 compounds, 0.37% hits; AID 782;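 active means inhibition above about 30%, limit read from the data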;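 further: 0% = full FRET control wells and 100% = background wells lacking eIF4GI fragment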
# PABP polyA inh – PABP-poly(A) binding inhibition | PABP-poly(A) RNA binding, fluorescence polarization | 290,000 compounds, 1% hits | P11940 | inhibition, % at 35 µM;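 further: calls also rest on retests at 20 µM and on dose response follow-up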
# Active calls of the source: *; i = inactive; u = inconclusive; x = no result shown; + = active, no number; ! = repeats disagree; [ ] = another dose, or the depositor's remark. Unless noted, how the calls were made is not given here.
SMILES,PfM18AAP inh,eIF4H inh,MLLE-PAM2 inh,PERK inhibitor,eIF4E-4G inh,PABP polyA inh
CC1(C)CN(c2ccsc2C(=O)O)C1=O,2,-3,7,-1,1,3
O=C(O)c1cc(C(=O)O)cc(-c2ccc(/C=c3/sc4nc5ccccc5n4c3=O)o2)c1,21,56*,x,1,3,0
COc1ccccc1CCN=C(N)NS(=O)(=O)c1ccc(F)cc1,4,-17,-10,x,x,-3
N#Cc1c2c(c(-c3ccco3)[nH]c1=O)CCCC2,9,10,42*,2,5,15
CC(C)C1C(C#N)=C(N)SC(N)=C1C#N,19,-4,25,-1,-2,8
CCN(Cc1ccccc1)c1ccc(/C=N/NS(=O)(=O)c2cccc([N+](=O)[O-])c2)cc1,3,2,7,1,-1,7
O=S(=O)(c1ccc2nc(-c3ccco3)c(-c3ccco3)nc2c1)N1CCOCC1,21,95*,23,0,23,82*
CC1(C)Cn2c(nc(=O)c3c2NCN(CCc2ccccc2)C3)S1,3,1,-3,-1,-1,-5
Cc1cc(-c2sccc2C)nc(-n2cccc2)n1,-13,u,3,0,3,44*
S=C(NC1CCCCC1)N1CCn2cccc2C1c1ccncc1 (centres undefined),-10,70*,-88,0,-1,+
O=C(NCC1CCCO1)c1cc2nc(-c3ccco3)cc(C(F)(F)Cl)n2n1 (centres undefined),-15,83*,8,x,x,53*
NC(=O)C1CCN(C(=O)c2ccco2)CC1,-9,2,11,1,-5,7
Brc1ccc(C2Nc3cccc4cccc(c34)N2)o1,9,99*,36,1,2,104*
CSc1nsc(/C=C/Nc2ccc(Cl)cc2)c1C#N,6,-6,-34,0,2,-3
O=S(=O)(c1ccccc1)N1CCN(C/C=C/c2ccccc2)CC1,-2,11,10,x,x,2
CSc1cccc(NC(=S)N(Cc2ccc(C)cc2)Cc2cccnc2)c1,3,0,-16,0,87*,-20
C/C(CC(=O)Nc1cc(C)ccn1)=N\NC(=O)c1ccccc1C,-3,67,-2,0,0,25*
CCOC(=O)c1c(-c2ccco2)csc1NC(=O)CSc1nnc(N)s1,-6,54*,-8,1,-8,8
O=C(O)c1ccc(N2CCN(c3ccc(Cl)cc3)CC2)c([N+](=O)[O-])c1,10,-1,1,x,x,-4
O=C(NCc1ccccn1)c1ccc(CNS(=O)(=O)c2cccc(Cl)c2)cc1,-9,-1,14,0,-2,-2
O=C(N/N=C/c1cnc(N2CCCCC2)s1)c1ccc(C(F)(F)F)cc1,7,0,6,0,0,-4
COc1ccc(-c2nn(-c3ccccc3)cc2C(=O)O)cc1,2,1,-1,3.2*,-2,7
N=C1S/C(=C\c2ccc(-c3ccccc3C(=O)O)o2)C(=O)N1c1ccc2c(c1)OCO2,4,87*,-72,2,8,63*
O=C(NN1C(=O)/C(=C/C=C/c2ccco2)SC1=S)c1ccncc1,11,84*,0,1,37*,94*
O=C(N/N=C/c1ccccc1O)C1(O)c2ccccc2-c2ccccc21,-1,+,3,0,-2,119*
SMILES,PfM18AAP inh,eIF4H inh,MLLE-PAM2 inh,PERK inhibitor,eIF4E-4G inh,PABP polyA inh
CCNC(=O)C1(C)CCCN(Cc2ccc(-n3ccnc3)cc2)C1 (centres undefined),x,x,12,x,x,x
O=C(NC(NC(=S)Nc1ccccc1Cl)C(Cl)(Cl)Cl)c1cccc(Cl)c1 (centres undefined),1,-13,22,0,3,-9
C=CCC(CC(O)COCCC)C(=O)NNC(=S)Nc1ccccc1 (centres undefined),30*,4,3,1,0,-11
Fc1cccc(NC(=S)NNc2c3ccccc3nc3ccccc23)c1,2,8,20,0,10,-6
Cn1c(=O)c(NCCO)c2c3c(cccc31)C(=O)c1ccccc1-2,0,u,i,-1,-3,u
S=c1[nH]nc(-c2ccco2)n1/N=C/c1ccc(Cl)cc1Cl,22,0,-38,1,49*,-7
CSc1nsc(SCC(=O)N2CCc3ccccc32)n1,5,6,8,-1,38*,8
S=C(c1ccc(N2CCOCC2)cc1)N1CCOCC1,-39,5,38*,1,8,4

# Compound activity from PubChem BioAssay.
